The values below come from PubChem BioAssay (Tox21).

A short description of assay [1]: qHTS assay to identify small molecule agonists of H2AX (AID 1224845; active = well fitted activation curve with a large enough effect in the signal ratio in the repeat runs, not every such curve was filed as active; the % refers to the signal ratio; also: potency is read from the fitted curve at half-maximal effect). The procedure, abridged: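 Wild-type CHO-K1 cells, plated overnight, exposed 3hr at 37C to 15 concentrations (0.76% DMSO final). Lysed, then HTRF anti-pH2AX (S139) cryptate and anti-H2AX-d2 antibodies, 24 hr room temperature; 665/620 nm emission read.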
For orientation: In qHTS, concentration-response curves come from the screen itself.

Assay [2] is described as follows: qHTS assay to identify small molecule agonists of the hypoxia (HIF-1) signaling pathway (AID 1224846; active = well fitted activation curve with a large enough effect in the signal ratio in the repeat runs, not every such curve was filed as active; the % refers to the signal ratio). In short, it runs like this: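 HRE-bla ME-180 cells (beta-lactamase reporter under hypoxia response element) were plated at 2,000 cells/well in medium with 0.5% dialyzed FBS, rested 5 hrs, then given compounds in DMSO for 17 hrs at 37C, 5% CO2. Reporter induction was read with CCF4-AM FRET substrate.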

Assay [3] is described as follows: qHTS assay to identify small molecule agonists of H2AX - cell viability counter screen (AID 1224847; calls by dose curve; also: nearly all actives have a fitted effect of over 30% in size; also: potency is read from the fitted curve at half-maximal effect). The procedure, abridged: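 Read-out: CellTiter-Glo luminescence, 30 min RT. Cells: wild-type CHO-K1, 1000/well, 10% FBS, plated overnight at 37C. Treatment: 15 concentrations, 3 hr, 37C, 0.76% DMSO.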
The nature of assay [4]: qHTS RealTime-Glo MT Cell Viability Assay in HepG2 cells - 24 hour (AID 1224867). Also: nearly all actives have a fitted effect of over 50% in size. Also: potency is read from the fitted curve at half-maximal effect. The procedure, abridged:
(§1)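 HepG2 cells were seeded at 600 cells/well together with NanoLuc luciferase and a cell-permeant prosubstrate, preincubated 5 h at 37 C/5% CO2, then pin-dosed with compounds in DMSO. Nonlytic luminescence from viable cells was read at each time point.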

The nature of assay [5]: qHTS RealTime-Glo MT Cell Viability Assay in HEK293 cells - 32 hour (AID 1224868). Also: nearly all actives have a fitted effect of over 50% in size. Also: potency is read from the fitted curve at half-maximal effect. In short, it runs like this: (§2)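 HEK293 cells were seeded at 600 cells/well together with NanoLuc luciferase and cell-permeant prosubstrate, preincubated 5 h at 37 C/5% CO2, then given compound in DMSO by pintool. Luminescence from viable-cell prosubstrate reduction was read repeatedly over 40 h.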

The nature of assay [6]: qHTS RealTime-Glo MT Cell Viability Assay in HepG2 cells - 40 hour (AID 1224870). Also: nearly all actives have a fitted effect of over 50% in size. Also: potency is read from the fitted curve at half-maximal effect. The procedure, abridged: (§3)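 HepG2 cells (600/well) mixed with RealTime-Glo MT reagent, settled 5 h at 37 C/5% CO2 before compound addition. Nonlytic NanoLuc luminescence from viable-cell prosubstrate reduction read repeatedly during 40 h treatment at 37 C.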
The nature of assay [7]: qHTS RealTime-Glo MT Cell Viability Assay in HEK293 cells - 16 hour (AID 1224872). Also: nearly all actives have a fitted effect of over 50% in size. Also: potency is read from the fitted curve at half-maximal effect. The procedure, abridged: as §2
A short description of assay [8]: qHTS RealTime-Glo MT Cell Viability Assay in HepG2 cells - 8 hour (AID 1224873). Also: nearly all actives have a fitted effect of over 55% in size. Also: potency is read from the fitted curve at half-maximal effect. In short, it runs like this:
as §3

Assay [9] in a line: qHTS RealTime-Glo MT Cell Viability Assay in HEK293 cells - 40 hour (AID 1224874). Also: nearly all actives have a fitted effect of over 50% in size. Also: potency is read from the fitted curve at half-maximal effect. The conditions noted are these: RealTime-Glo luminescence; max response: stronger effect = lower value. The procedure, abridged: (§4)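 HEK293 cells mixed with RealTime-Glo reagents (NanoLuc plus cell-permeant prosubstrate) at 600 cells/well, preincubated 5 h at 37 C/5% CO2, then given 23 nL compound in DMSO. Nonlytic luminescence from viable cells was read at 0, 8, 16, 24, 32 and 40 h.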

Assay [10] can be described thus: A CellTox Green Cytotoxicity Assay to monitor cytotoxicity in HEK293 cells - 24 hour (AID 1224875). Also: nearly all actives have a fitted effect of over 45% in size. Also: potency is read from the fitted curve at half-maximal effect. The procedure, abridged: (§5)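 HEK293 cells premixed with CellTox Green dye were seeded at 600 cells/well and left 5 h at 37 C/5% CO2 before pin transfer of 23 nL compound in DMSO. Fluorescence from dye bound to dead-cell DNA was read during 40 h treatment.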
A short description of assay [11]: A CellTox Green Cytotoxicity Assay to monitor cytotoxicity in HepG2 cells - 16 hour (AID 1224876). Also: nearly all actives have a fitted effect of over 45% in size. Also: potency is read from the fitted curve at half-maximal effect. In short, it runs like this: (§6)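 HepG2 cells were seeded together with the CellTox Green dye at 600 cells/well, left 5 h at 37 C/5% CO2, then given compounds in DMSO. Fluorescence from dye bound to dead-cell DNA was read repeatedly over 40 h of treatment at 37 C.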
The nature of assay [12]: qHTS RealTime-Glo MT Cell Viability Assay in HepG2 cells - 32 hour (AID 1224877). Also: nearly all actives have a fitted effect of over 55% in size. Also: potency is read from the fitted curve at half-maximal effect. The procedure, abridged: as §1
Assay [13] can be described thus: A CellTox Green Cytotoxicity Assay to monitor cytotoxicity in HepG2 cells - 24 hour (AID 1224878). Also: nearly all actives have a fitted effect of over 45% in size. Also: potency is read from the fitted curve at half-maximal effect. In short, it runs like this: as §6
Assay [14] in a line: A CellTox Green Cytotoxicity Assay to monitor cytotoxicity in HepG2 cells - 40 hour (AID 1224879). Also: nearly all actives have a fitted effect of over 40% in size. Also: potency is read from the fitted curve at half-maximal effect. In short, it runs like this: as §6
Assay [15] in a line: qHTS RealTime-Glo MT Cell Viability Assay in HEK293 cells - 0 hour (AID 1224880). Also: top concentration of the series differs between compounds; nearly all actives have a fitted effect of over 45% in size. The procedure, abridged: as §4
The nature of assay [16]: qHTS assay to identify small molecule antagonists of the estrogen related receptor (ERR) signaling pathway from Tox21 library (AID 1224848). Also: nearly all actives have a fitted effect of over 50% in size. Also: potency is read from the fitted curve at half-maximal effect. The procedure, abridged: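 Luminescent reporter read-out (ONE-Glo) from NTP's ERR cell line after 18 h treatment at 37 C with DMSO-dissolved Tox21 compounds; cells pre-plated 6 h beforehand at 2,000 per well.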
Assay [17] can be described thus: qHTS assay to identify small molecule agonists of the estrogen related receptor (ERR) signaling pathway from Tox21 library (AID 1224849; calls by dose curve; also: nearly all actives have a fitted effect of over 15% in size). The conditions noted are these: ERR reporter cell line, ONE-Glo luciferase, 18 h; at 92.4 µM (top of the series). The procedure, abridged: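 ERR reporter cell line (NTP) seeded, rested 6 h at 37 C/5% CO2, then pinned with Tox21 compounds in DMSO. After 18 h at 37 C, ONE-Glo luciferase luminescence was read following 30 min at room temperature.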

Assay [18] can be described thus: A CellTox Green Cytotoxicity Assay to monitor cytotoxicity in HEK293 cells - 40 hour (AID 1224871). Also: nearly all actives have a fitted effect of over 45% in size. The procedure, abridged: as §5
Assay [19] can be described thus: A CellTox Green Cytotoxicity Assay to monitor cytotoxicity in HEK293 cells - 0 hour (AID 1224869). Also: nearly all actives have a fitted effect of over 50% in size. In short, it runs like this:
as §5

“And” between values parts separate entries of the source, which are not always exact repeats. Equal entries are not always repeated. Results filed as inconclusive are left out. The source holds several records for some structures; these can differ, active in one and inactive in another. The source made the active and inactive calls. Unless noted, calls follow the shape of the dose curve; as a rule, active = well fitted curve in the direction sought with a large enough effect in the repeat runs; inconclusive = weak or mixed curves; inactive = no such curve, though single readings can be large; an effect the other way counts as inactive or inconclusive.
% is scaled to controls: 0 for no effect and ±100 for the full control effect.

Consider `CC(C)C1(C)N=C(c2ncccc2C(=O)O)NC1=O` (centres undefined), for which the Potency entry in assay [1], in [3], in assay [4], in assay [5], in assay [6] and in assay [7] was “inactive” in each case. Besides, the Potency result in [8], in [10], in assay [11], in [12], in assay [13] and in assay [14] was “inactive” throughout. Moreover, the compound was classed as inactive in assay [2] and in assay [15]. The max response in assay [9] was 1.4% (inactive).

In the case of `N#CC1(N=NC2(C#N)CCCCC2)CCCCC1`, the Potency entry in [1], in assay [16], in [4], in [5], in assay [6] and in assay [18] was “inactive” each time. In addition, the Potency result in assay [7], in assay [8], in assay [10], in assay [11], in assay [12] and in [13] was “inactive” throughout. Besides, the Potency result in assay [14] was “inactive”. Also, the call in assay [2] and in [15] was inactive. Besides, the activity change, positive = activation in [17] was -5.87% (inactive). In addition, the max response in [9] was -7.83% (inactive).

For `c1ccc2sc(SNC3CCCCC3)nc2c1`, the Potency entry in [1], in assay [4], in [5], in assay [19], in assay [6] and in assay [18] was “inactive” each time. Also, the Potency entry in assay [7], in [8], in [10], in assay [11], in assay [12] and in assay [13] was “inactive” in each case. Besides, the Potency entry in [14] is “inactive”. For the same compound, the call in assay [2] and in [15] was inactive. Also, in [9], the max response was -0.932% (inactive) and 2.76% (inactive).

With `CN(C)c1ccc(N=O)cc1`, in [16], the Potency entry was “inactive”. In addition, in [17], the activity change, positive = activation is -55.7% (active) and -48.2% (active). In addition, the Potency in assay [4] is 55.1 µM (active) and 38.9 µM (active); in assay [5] it was 15.5 µM (active) and 21.9 µM (active); in [6] it was 34.7 µM (active); in assay [7] it was 15.5 µM (active) and 21.9 µM (active); in [8], 49.1 µM (active) and 24.5 µM (active); in assay [9], 13.8 µM (active) and 19.5 µM (active). The Potency was 13.8 µM (active) and 19.5 µM (active) in assay [10]; 34.7 µM (active) in assay [12]; 49.1 µM (active) in assay [13].

Regarding `OCC1CO1` (centres undefined), the Potency entry in [1], in [3], in assay [4], in assay [5], in [19] and in assay [6] was “inactive” in each case. For the same compound, the Potency entry in assay [18], in [7], in assay [8] and in [12] was “inactive” throughout. The compound was classed as inactive in assay [2] and in assay [15]. In addition, the max response in assay [9] was 0.843% (inactive) and 1.08% (inactive). Also, the Potency in assay [13] is 44.4 µM (active).

Consider `CCC1(CC)C(=O)NC(=O)NC1=O`, for which the Potency entry in assay [1], in assay [3], in assay [4], in assay [5], in [19] and in assay [6] was “inactive” in each case. For the same compound, the Potency result in assay [18], in assay [7], in assay [8], in [10], in [11] and in assay [12] was “inactive” throughout. Also, the result in assay [2] and in assay [15] was inactive. In addition, in assay [9], the max response was 0.988% (inactive).

As for `CCC(C)(C)c1ccc(O)c(C(C)(C)CC)c1`, the Potency in [1] was 56 µM (active) and 35.7 µM (active); in assay [3] it was 88.8 µM (active) and 40.1 µM (active); in assay [16] it was 60.4 µM (active) and inactive; in [5] it was 48.5 µM (active) and inactive; in [7], 43.2 µM (active); in assay [9], 43.2 µM (active). Further, the Potency in assay [10] is 43.2 µM (active) and 17.4 µM (active); in [11], 24.3 µM (active); in [13], 34.3 µM (active); in [14], 38.5 µM (active). The activity change, positive = activation in assay [17] is -59% (inactive) and -10.3% (inactive). In addition, the Potency result in assay [19], in [6] and in [12] was “inactive” throughout. In assay [9], the max response was -21.8% (inactive). For the same compound, the result in assay [15] was inactive.
